ALOX12 inh = inhibitors of human 12S-lipoxygenase ALOX12; hit rate 1.1% among 580,000; purified 12hLO, xylenol orange hydroperoxide absorbance; Potency, µM (top dose mostly 108 µM), without a hit: at the top dose activity change, negative = inhibition, actives largely listed as inhibitors; also: potency is read from the fitted curve at half-maximal effect
Target sequence (P18054 whole entry, looked up): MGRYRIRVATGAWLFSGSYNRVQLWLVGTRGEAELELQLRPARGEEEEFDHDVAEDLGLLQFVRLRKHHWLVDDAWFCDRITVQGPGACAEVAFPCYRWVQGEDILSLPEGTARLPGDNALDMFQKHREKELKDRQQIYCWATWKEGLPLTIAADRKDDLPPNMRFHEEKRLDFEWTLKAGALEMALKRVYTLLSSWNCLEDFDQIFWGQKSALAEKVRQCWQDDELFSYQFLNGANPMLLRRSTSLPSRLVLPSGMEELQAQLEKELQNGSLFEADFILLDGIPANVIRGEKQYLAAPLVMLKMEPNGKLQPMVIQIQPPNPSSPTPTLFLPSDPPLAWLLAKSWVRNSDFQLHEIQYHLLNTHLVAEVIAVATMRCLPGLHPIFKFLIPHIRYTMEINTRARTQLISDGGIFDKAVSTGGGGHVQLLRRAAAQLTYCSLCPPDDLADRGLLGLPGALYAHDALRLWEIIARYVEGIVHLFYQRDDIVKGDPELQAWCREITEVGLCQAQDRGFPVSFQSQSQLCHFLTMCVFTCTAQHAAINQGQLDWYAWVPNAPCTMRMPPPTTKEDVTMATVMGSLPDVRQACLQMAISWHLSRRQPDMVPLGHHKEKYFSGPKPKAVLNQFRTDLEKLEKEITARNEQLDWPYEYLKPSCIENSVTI
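Hydroperoxide product was detected by ferrous iron/xylenol orange as the 573 to 405 nm absorbance ratio. Arachidonic acid at 40 uM (final) was turned over for 30 min at room temperature by 150 nM human 12hLO, pH 7.0 Hepes buffer, after 15 min compound preincubation.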
HT1080-NT tox = kills 2HG-producing HT-1080-NT fibrosarcoma cells; hit rate 1.6% among 360,000; HT-1080-NT fibrosarcoma viability, CellTiter-Glo ATP luminescence, 48 h; AID 686970; Potency, µM (titrated, usually from 46.1 µM), for inactives: top-dose activity, negative = less viability, hits mostly cytotoxic;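 also: NT is the 2HG producing partner of a matched IDH1 knockdown line; potency is read from the fitted curve at half-maximal effect; 0% = DMSO-treated cells and -100% = media-only wells without cells; nearly all actives have a fitted effect of over 55% in size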
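A 48-hour cytotoxicity screen used HT-1080-NT cells plated 2 hours before compound delivery. ATP-based CellTiter-Glo luminescence measured viability, normalized to DMSO and no-cell controls.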
DT40 TDP1 no CPT = qHTS for Inhibitors of human tyrosyl-DNA phosphodiesterase 1 (TDP1): qHTS in cells in absence of CPT; DT40 Tdp1-/- hTDP1 cells, no CPT, ATP luminescence, 48 h; Potency, µM (titrated, usually from 46.2 µM), inactives show at the top dose activity change, negative = growth inhibition, usual class: inhibitors; hit rate 15% among 420,000; also: potency is read from the fitted curve at half-maximal effect; nearly all actives have a fitted effect of over 55% in size
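Readout: luminescence from CellTiter-Glo after 30 min in the dark at RT. Cells: DT40 Tdp1-/- with stable hTDP1, 400/well. Exposure: compounds alone, ≥48 hr, 37 °C.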
HT1080 IDH1KD tx = kills HT-1080 cells with IDH1 knockdown. HT-1080 IDH1 knockdown viability, ATP luminescence, 48 h. Potency, µM (highest dose often 46.1 µM), for inactives: at the top dose activity, negative = toxicity, usual class: cytotoxic. hit rate 2% among 360,000;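 also: potency is read from the fitted curve at half-maximal effect; 0% = DMSO wells and -100% = cell-free medium wells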
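Using the IDH1-knockdown HT-1080 line run in the same batch and compound series as the NT line, viability after 48 h at 37 °C was determined by CellTiter-Glo luminescence and expressed as % activity.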
DT40 TDP1 CPT = DT40-hTDP1 cell growth loss with CPT; chicken DT40 Tdp1-/-;hTDP1 cells + 20 nM CPT, ATP luminescence, 48 h; Potency, µM (doses to about 46.2 µM), without a hit: at the top dose activity change, negative = growth inhibition, most hits filed as inhibitors; hit rate 12% among 420,000; AID 686979; also: potency is read from the fitted curve at half-maximal effect; nearly all actives have a fitted effect of over 55% in size
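Cell growth measured by CellTiter-Glo luminescence after a minimum 48 h, 37 C compound exposure with 20 nM CPT in Tdp1-knockout DT40 cells stably expressing hTDP1, seeded 400/well; qHTS titration format.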
IL-1B inflam inh = inhibitors of inflammasome signaling (IL-1 beta secretion); AID 743279; THP-1 LPS/ATP IL-1B secretion, AlphaLISA, 16 h; hits give low values; activity change, % at 57.5 µM; hit rate 4.7% among 360,000; in the data active = activity change below about -50%; inconclusive = mostly about -30% to -49%
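Secreted IL-1B measured by AlphaLISA bead assay after 16 h compound exposure of THP-1 cells; compounds (final up to 57.5 uM) added 1 h before LPS (250 ng/mL) and ATP (1.25 mM) stimulation; lower signal means less secretion.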
Starred values were filed as active, the others as inactive; [ ] = dose if it differs, or a comment. This is one part of a sample in which hits are shown more often than they occur. Unless noted, calls follow the shape of the dose curve; as a rule, active = well fitted curve in the direction sought with a large enough effect; inconclusive = small, poorly fitted or top-dose-only effect, or another doubt; inactive = no such curve, though single readings can be large; an effect the other way counts as inactive or inconclusive. Unless noted, % is scaled to controls: 0 for no effect and ±100 for the full control effect.

Results for COc1ccc(NC(=O)c2ccc(O)c(Cl)c2)c(OC)c1 ?
ALOX12 inh: 16.2%

What do the screens show for `CCOC(=O)Cc1c(-c2cccc(Cl)c2)nc2c3ccccc3ccn12`?
ALOX12 inh: 0.0%; HT1080-NT tox: inconclusive; DT40 TDP1 no CPT: 20.6µM*; HT1080 IDH1KD tx: inconclusive; DT40 TDP1 CPT: inconclusive; IL-1B inflam inh: 2.5

How did CCOC(=O)c1c(NC(=O)CSc2ccccn2)sc2c1CCC2 do in these assays?
ALOX12 inh: 3.1%

Results for Cc1cc(-c2nnc(CCC(=O)NCCc3ccccc3F)o2)no1 ?
ALOX12 inh: -6.4%; HT1080-NT tox: -2.6%; DT40 TDP1 no CPT: -4.5%; HT1080 IDH1KD tx: -3.6%; DT40 TDP1 CPT: -2.8%; IL-1B inflam inh: 0.0

How did Cc1ccc(NC(=Nc2ccc(Br)cc2)N2CCOCC2)cc1C do in these assays?
ALOX12 inh: -9.3%; HT1080-NT tox: inconclusive; DT40 TDP1 no CPT: 20.6µM*; HT1080 IDH1KD tx: inconclusive; DT40 TDP1 CPT: inconclusive; IL-1B inflam inh: -66.3*

How did COc1ccc(C(=O)N2C[C@@H](Oc3cccnc3)C[C@H]2C(N)=O)cc1 do in these assays?
ALOX12 inh: 32.2%

How did CCOc1ccc(NS(=O)(=O)c2ccc3c(c2)CCCN3C(=O)C2CCC2)cc1 do in these assays?
ALOX12 inh: 4.8%; DT40 TDP1 no CPT: inconclusive; DT40 TDP1 CPT: inconclusive

What do the screens show for `COc1cc(NC(=O)Cn2nnc(-c3ccc(C(F)(F)F)cc3)n2)c(C(=O)O)cc1OC`?
ALOX12 inh: inconclusive; DT40 TDP1 no CPT: -14.5%; DT40 TDP1 CPT: -12.5%

Results for COc1ccccc1NC(=O)c1sc2nc3c(cc2c1N)CN(Cc1ccccc1)CC3 ?
ALOX12 inh: -16.6%; DT40 TDP1 no CPT: inconclusive; DT40 TDP1 CPT: 14.6µM*

Results for O=C(/C=C/c1cccc([N+](=O)[O-])c1)c1ccco1 ?
ALOX12 inh: -5.9%; HT1080-NT tox: -19.4%; DT40 TDP1 no CPT: 3.66µM*; HT1080 IDH1KD tx: 0.2%; DT40 TDP1 CPT: 4.61µM*; IL-1B inflam inh: -7.2

What do the screens show for `CCCCCOc1ccc(CSC(=N)N)cc1[N+](=O)[O-]`?
ALOX12 inh: inconclusive; HT1080-NT tox: 20.6µM*; DT40 TDP1 no CPT: 16.4µM*; HT1080 IDH1KD tx: 16.4µM*; DT40 TDP1 CPT: 14.6µM*; IL-1B inflam inh: -105.2*

Results for CN(C)C(=O)c1ccc(CNC(=O)c2nccnc2N)cc1 ?
ALOX12 inh: -7.5%

Results for O=C(O)c1cccc(NC(=O)c2cccc(S(=O)(=O)N3CCCCC3)c2)c1 ?
ALOX12 inh: -0.3%; HT1080-NT tox: 2.9%; DT40 TDP1 no CPT: -7.6%; HT1080 IDH1KD tx: -21.0%; DT40 TDP1 CPT: 7.0%; IL-1B inflam inh: -1.2

What do the screens show for `CCOC(=O)NNc1ccccc1`?
ALOX12 inh: inconclusive; HT1080-NT tox: 4.11µM*; DT40 TDP1 no CPT: -0.4%; HT1080 IDH1KD tx: 3.66µM*; DT40 TDP1 CPT: 4.6%; IL-1B inflam inh: 8.0

Results for COc1ccccc1NC(=O)COC(=O)CN1C(=O)C(=O)c2ccccc21 ?
ALOX12 inh: -9.6%; HT1080-NT tox: 32.8%; DT40 TDP1 no CPT: inconclusive; HT1080 IDH1KD tx: -0.2%; DT40 TDP1 CPT: 8.2µM*; IL-1B inflam inh: -9.9

How did COc1ccc(Br)cc1C1NC(c2ccc3c(c2)OCO3)=CC(c2ccccc2O)N1 (configuration not stated) do in these assays?
DT40 TDP1 no CPT: 10µM*; DT40 TDP1 CPT: inconclusive

What do the screens show for `CC(C)N(Cc1nc(-c2ccccc2)no1)C(=O)c1ccc(Br)o1`?
ALOX12 inh: 4.2%; HT1080-NT tox: -28.6%; DT40 TDP1 no CPT: 16.4µM*; HT1080 IDH1KD tx: -18.5%; DT40 TDP1 CPT: -20.0%; IL-1B inflam inh: -21.8

How did CC(=O)OC1CC(OC(C)=O)[C@]2(C)C(CC(=O)[C@]3(C)C2CC[C@@]2(C)C(C(=O)O)OC(=O)C4OC423)C1(C)C (some centres not stated) do in these assays?
DT40 TDP1 no CPT: 2.8%; DT40 TDP1 CPT: 5.7%

What do the screens show for `O=C(COC(=O)c1ccccc1Cc1ccccc1)Nc1ccc(SC(F)F)cc1`?
ALOX12 inh: -3.8%; HT1080-NT tox: 5.9%; DT40 TDP1 no CPT: inconclusive; HT1080 IDH1KD tx: 1.5%; DT40 TDP1 CPT: inconclusive; IL-1B inflam inh: -92.8*

How did O=C(Oc1ccccc1)N1CCC2(CC1)CCN(c1ccccc1)CC2 do in these assays?
ALOX12 inh: inconclusive; DT40 TDP1 no CPT: 18.4µM*; DT40 TDP1 CPT: inconclusive

What do the screens show for `Cc1ccc(NC(=O)C(=O)NCC(c2cccnc2)N2CCN(c3ccccc3F)CC2)cc1F` (configuration not stated)?
ALOX12 inh: -0.5%

Results for CN(c1ccc(OCC(=O)Nc2nc(-c3ccccc3)cs2)cc1)S(=O)(=O)c1ccc(F)cc1 ?
ALOX12 inh: -10.5%; HT1080-NT tox: 7.7%; DT40 TDP1 no CPT: 20.6µM*; HT1080 IDH1KD tx: -3.7%; DT40 TDP1 CPT: 18.4µM*; IL-1B inflam inh: 19.0

How did O=C(CCCN1C(=O)NC2(CCCC2)C1=O)Nc1ccc(Cl)c(S(=O)(=O)N2CCOCC2)c1 do in these assays?
ALOX12 inh: 11.4%; HT1080-NT tox: 12.5%; DT40 TDP1 no CPT: 1.1%; HT1080 IDH1KD tx: 14.7%; DT40 TDP1 CPT: 7.7%; IL-1B inflam inh: 16.4

How did CCc1nc2ccc(C(=O)N3CCCCC3)cn2c1N(CCC(C)C)CCN(C)C do in these assays?
ALOX12 inh: -4.8%; HT1080-NT tox: 15.9%; DT40 TDP1 no CPT: -26.5%; HT1080 IDH1KD tx: 15.2%; DT40 TDP1 CPT: -29.8%; IL-1B inflam inh: -13.7

Results for Cc1nc(N2CCN(c3ccccn3)CC2)c2c(C)c(C(=O)Nc3ccc(Cl)cc3)sc2n1 ?
ALOX12 inh: 6.0%; HT1080-NT tox: 14.2%; DT40 TDP1 no CPT: inconclusive; HT1080 IDH1KD tx: 0.0%; DT40 TDP1 CPT: inconclusive; IL-1B inflam inh: -58.1*

Results for Cc1cnc(C2CCOCC2)n1C1CCCN(C(=O)c2cn(C)cn2)C1 (configuration not stated) ?
ALOX12 inh: 34.0%

How did O=C(Nc1ncc([N+](=O)[O-])s1)c1cccc([N+](=O)[O-])c1 do in these assays?
ALOX12 inh: 0.0%; HT1080-NT tox: -2.2%; DT40 TDP1 no CPT: 20.6µM*; HT1080 IDH1KD tx: -1.7%; DT40 TDP1 CPT: 9.2µM*; IL-1B inflam inh: 0.0

What do the screens show for `Cc1cc(C)cc(C(=O)Nc2nc3ccccc3[nH]2)c1`?
ALOX12 inh: -17.2%; HT1080-NT tox: -18.7%; DT40 TDP1 no CPT: 23.1µM*; HT1080 IDH1KD tx: -26.2%; DT40 TDP1 CPT: inconclusive; IL-1B inflam inh: -8.7
